Source: paper PMC5540273 (PLoS ONE, 2017)

Experiments:
Settings in all cases: concentration: 1 μM, replicates: in singlicate; n = 1
EIF2AK1 = test system: EIF2AK1
EPHA1 = test system: EPHA1
EPHA2 = test system: EPHA2
EPHA3 = test system: EPHA3
EPHA4 = test system: EPHA4
EPHA5 = test system: EPHA5
EPHA6 = test system: EPHA6
EPHA7 = test system: EPHA7
EPHA8 = test system: EPHA8
EPHB1 = test system: EPHB1
EPHB2 = test system: EPHB2
EPHB3 = test system: EPHB3
EPHB4 = test system: EPHB4
EPHB6 = test system: EPHB6
ERBB2 = test system: ERBB2
ERBB3 = test system: ERBB3
ERBB4 = test system: ERBB4
ERK1 = test system: T1, ERK1
T1 construct: gene MAPK3

ERK2 = test system: T2, ERK2
T2 construct: gene MAPK1

ERK3 = test system: T3, ERK3
T3 construct: gene MAPK6
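Further: KINOMEscan kinase panel screen.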

Row | SMILES | %Inh (EIF2AK1) | %Inh (EPHA1) | %Inh (EPHA2) | %Inh (EPHA3) | %Inh (EPHA4) | %Inh (EPHA5) | %Inh (EPHA6) | %Inh (EPHA7) | %Inh (EPHA8) | %Inh (EPHB1) | %Inh (EPHB2) | %Inh (EPHB3) | %Inh (EPHB4) | %Inh (EPHB6) | %Inh (ERBB2) | %Inh (ERBB3) | %Inh (ERBB4) | %Inh (ERK1) | %Inh (ERK2) | %Inh (ERK3)
1 | CSc1nn2c(=O)cc(N3CCOCC3)nc2n1Cc1cccc(Cl)c1Cl [GSK2347225] | 2% | 1% | 11% | 15% | 8% | 1% | 3% | 12% | 15% | 29% | 0% | 6% | 11% | 52% | 0% | 0% | 0% | 0% | 17% | 15%
2 | Cl.c1ccc(Cn2ccc3cc(Nc4ncnc5ccccc45)ccc32)cc1 [GW275568] | 5% | 7% | 1% | 40% | 0% | 0% | 0% | 10% | 20% | 4% | 6% | 4% | 18% | 33% | 100% | 29% | 88% | 0% | 0% | 4%
3 | N#Cc1ccc(Oc2ccc(Nc3ncnc4cc[nH]c34)cc2Cl)cc1 | 5% | 1% | 0% | 0% | 23% | 0% | 23% | 2% | 1% | 5% | 8% | 21% | 24% | 33% | 79% | 9% | 76% | 0% | 6% | 0%
4 | Oc1ccc2ncnc(Nc3ccc(OCc4ccccc4)cc3)c2c1 [GI262866] | 0% | 11% | 0% | 0% | 6% | 0% | 16% | 3% | 14% | 14% | 0% | 12% | 2% | 0% | 99.2% | 15% | 77% | 0% | 0% | 3%
5 | CN1CCC(n2cnc(-c3ccc(F)cc3)c2-c2ccnc(NC3CCNCC3)n2)CC1 [SB-229482] | 0% | 0% | 5% | 18% | 7% | 5% | 5% | 0% | 0% | 0% | 11% | 4% | 0% | 8% | 32% | 18% | 4% | 0% | 14% | 30%
6 | Cl.Fc1ccccc1COc1ccc(Nc2ncnc3ccc(-c4nnc(C(F)(F)F)o4)cc23)cc1Cl [GW424170] | 0% | 19% | 0% | 0% | 3% | 0% | 0% | 3% | 0% | 19% | 0% | 2% | 0% | 0% | 96.7% | 0% | 70% | 0% | 0% | 7%
7 | Cl.O=S(=O)(c1cccc(F)c1)c1ccc(Nc2ncnc3cc(Br)sc23)cc1Cl [GSK306886] | 0% | 9% | 9% | 14% | 19% | 0% | 16% | 2% | 2% | 10% | 42% | 19% | 17% | 0% | 98.7% | 0% | 43% | 0% | 0% | 10%
8 | Fc1ccc(Nc2nccc(-c3c(-c4ccc(Cl)cc4)nn4ncccc34)n2)cc1F [GW829058] | 0% | 13% | 3% | 27% | 12% | 24% | 15% | 8% | 9% | 20% | 17% | 15% | 14% | 23% | 21% | 36% | 0% | 6% | 28% | 0%
9 | Clc1cc(Nc2ncnc3cc[nH]c23)ccc1OCc1ccccn1 | 3% | 11% | 12% | 0% | 24% | 14% | 27% | 1% | 0% | 1% | 15% | 21% | 25% | 35% | 100% | 24% | 73% | 0% | 18% | 0%
10 | CCCc1ccc(S(=O)(=O)NC2CCN(c3ccnc(Nc4ccc(OC)cc4)n3)C2)cc1 (stereo not drawn) [GSK1379737] | 0% | 15% | 0% | 0% | 0% | 0% | 12% | 0% | 7% | 0% | 10% | 5% | 7% | 31% | 36% | 0% | 24% | 0% | 0% | 79%
11 | O=C(c1ccc(-c2cc(-c3c[nH]nc3-c3ccccn3)ccn2)cc1)N1CCCC1 [GW792479] | 0% | 56% | 21% | 1% | 13% | 36% | 2% | 9% | 19% | 5% | 19% | 14% | 17% | 0% | 10% | 57% | 0% | 0% | 32% | 0%
12 | COc1cc2c(Nc3cccc(NC(=O)c4ccccc4)c3)ncnc2cc1OCCCN1CCOCC1 [GSK223810] | 0% | 7% | 29% | 6% | 6% | 0% | 2% | 3% | 24% | 4% | 0% | 5% | 0% | 60% | 18% | 0% | 55% | 0% | 0% | 0%
13 | FC(F)(F)c1ccc(-c2nn3ncccc3c2-c2ccnc(Nc3cccc(C(F)(F)F)c3)n2)cc1 [GW828205] | 0% | 34% | 19% | 0% | 81% | 0% | 78% | 0% | 0% | 2% | 1% | 68% | 55% | 0% | 13% | 27% | 35% | 0% | 3% | 0%
14 | COC(=O)c1cccc(NC(=O)NCCNc2ccnc(Nc3ccc(F)cc3)n2)c1 [GSK1379883] | 0% | 5% | 32% | 0% | 7% | 0% | 20% | 3% | 9% | 4% | 0% | 21% | 6% | 4% | 14% | 15% | 28% | 0% | 11% | 0%
15 | Cc1cc(N2CCC(NS(=O)(=O)c3ccc(F)cc3)CC2)nc(Nc2cccc(C#N)c2)n1.O=C(O)C(F)(F)F [GSK1653537] | 0% | 1% | 0% | 0% | 7% | 0% | 5% | 6% | 19% | 15% | 0% | 1% | 13% | 8% | 13% | 0% | 0% | 0% | 0% | 7%
16 | Clc1cccc(-c2nc(Nc3ccncc3)c3ccccc3n2)c1 [GW873004] | 0% | 100% | 38% | 0% | 5% | 0% | 0% | 15% | 18% | 19% | 2% | 0% | 45% | 0% | 38% | 46% | 0% | 1% | 12% | 0%
17 | Nc1nc(-c2cccnc2)c(-c2ccnc3ccccc23)s1 [GW684083] | 0% | 0% | 21% | 12% | 4% | 0% | 8% | 0% | 9% | 6% | 0% | 17% | 11% | 28% | 51% | 20% | 8% | 11% | 4% | 0%
18 | Fc1cccc(COc2ccc(Nc3ncnc4cc[nH]c34)cc2Cl)c1 | 23% | 2% | 15% | 0% | 18% | 20% | 7% | 4% | 1% | 9% | 20% | 0% | 22% | 19% | 100% | 11% | 83% | 8% | 24% | 22%
19 | Cc1cccc(-c2nc(Nc3ccc4[nH]nnc4c3)c3ccccc3n2)n1 [GW867587] | 0% | 0% | 0% | 0% | 0% | 0% | 0% | 0% | 0% | 6% | 0% | 0% | 0% | 0% | 0% | 0% | 11% | 0% | 0% | 0%
20 | COc1ccc(NC(=O)c2ccc(-c3cc(-c4nnc(C)o4)ccc3C)cc2)cc1 [GW595885] | 0% | 8% | 7% | 0% | 7% | 0% | 0% | 0% | 6% | 0% | 10% | 13% | 6% | 0% | 18% | 0% | 7% | 0% | 0% | 0%
21 | CCc1nc(-c2cccc(C)c2)c(-c2ccnc(NC(=O)c3ccccc3)c2)s1 | 15% | 0% | 0% | 4% | 32% | 28% | 45% | 12% | 15% | 14% | 4% | 36% | 37% | 100% | 46% | 2% | 34% | 0% | 40% | 4%
